Data: PubChem BioAssay (NCI)
This is part of a sample that, as a whole, favours compounds with a hit. Of some 83,000 tested, about 20% had one in any assay.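 Results are percent growth after 48 hours of single-concentration exposure. 100 means growth as in untreated cells, lower positive values show inhibition; negative values down to -100 show cell death.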 Unmarked numbers belong to inactive results. Active and inactive are the calls of the source. Rule for the calls: active = growth percent below 10; inactive = the rest.

What was measured:
Assay in all cases: NCI-60 one-dose screen, 48 h (100 = growth as untreated, 0 = no growth, -100 = all killed)
Details in all cases: 10 µM unless noted
SK-MEL-2 melanoma = system: SK-MEL-2 melanoma
EKVX NSCLC = system: EKVX NSCLC
SN12C renal = system: SN12C renal
UO-31 renal = system: UO-31 renal
TK-10 renal = system: TK-10 renal
ACHN renal = system: ACHN renal
CAKI-1 renal = system: CAKI-1 renal
A498 renal = system: A498 renal
CCRF-CEM leukemia = system: CCRF-CEM leukemia
MOLT-4 leukemia = system: MOLT-4 leukemia

Row | SMILES | growth (SK-MEL-2 melanoma) | growth (EKVX NSCLC) | growth (SN12C renal) | growth (UO-31 renal) | growth (TK-10 renal) | growth (ACHN renal) | growth (CAKI-1 renal) | growth (A498 renal) | growth (CCRF-CEM leukemia) | growth (MOLT-4 leukemia)
1 | CCC1=C[C@@H]2C[C@]3(C(=O)OC)c4[nH]c5ccccc5c4CC[N@+](CC(=O)Nc4cc5c(cc4OC)N(C)[C@H]4[C@@](O)(C(=O)OC)[C@H](OC(C)=O)[C@]6(CC)C=CCN7CC[C@]54[C@@H]76)(C2)[C@H]13 | 105% | 105% | 105% | 84.4% | 98.6% | 106% | 93.2% | 121% | 80.6% | 108%
2 | CC(C)=CCC[C@](C)(O)[C@H]1CC[C@]2(C)[C@@H]1CC[C@@H]1[C@@]3(C)C/C(=C/c4ccco4)C(=O)C(C)(C)[C@@H]3CC[C@]12C | 109% | 101% | 97% | 88.7% | 103% | 102% | 90.7% | 86.3% | 101% | 104%
3 | Nc1cnc(C(=O)NNc2nc3cc(F)ccc3n3cccc23)cn1 | 75% | 26.2% | 46.6% | 8.25% (active) | 51.3% | 12.9% | 29.5% | 44.7% | 21.4% | 19%
4 | CN(C)Cc1ccc(O)c(C(=O)O)c1 | 124% | 101% | 109% | 96.4% | 70.7% | 101% | 92.8% | 104% | 103% | 101%
5 | O=C1c2c(c3c4ccccc4[nH]c3c3ccc4ccccc4c23)C(=O)N1CCN1CCOCC1 | 69.9% | 61.8% | 30.2% | 27.6% | 71.2% | 15.3% | 32.8% | 61.4% | 10.9% | 6.38% (active)
6 | O=C(CSc1nc2ccc([N+](=O)[O-])cc2[nH]1)Nc1ccc([N+](=O)[O-])cc1 | -5.26% (active) | 20.3% | 9.04% (active) | 9.43% (active) | 31.8% | 21.4% | 12.7% | -6.66% (active) | 16.8% | 5.72% (active)
7 | N#Cc1ccc(O)c(C2=NCC(c3ccccc3)O2)c1 (stereo not given) | 50.6% | 37.1% | 41.7% | 20.1% | 52.2% | 40.5% | 8.26% (active) | 63.5% | 28.1% | 18.7%
8 | Cc1ccc(C[P+](c2ccccc2)(c2ccccc2)c2ccccc2)cc1 | -4.59% (active) | 6.8% (active) | 4.76% (active) | 88.1% | 30.5% | 24.4% | 44.8% | 27.5% | 9.9% (active) | -31.4% (active)
9 | O=S(=O)(Nc1ccc(F)cc1F)c1ccc(-c2cnc(C3CC3)o2)cc1 | 36.7% | 41.1% | 42.9% | 40% | 67.2% | 38.5% | 25% | -3.02% (active) | 19.3% | 28.3%
10 | Cc1ccc(NC(=O)c2sc3nc(C)c(Br)c(C)c3c2N)cc1 | 82.6% | 61.9% | 70.5% | 65.4% | 50.7% | 34.5% | 74.3% | 76.5% | 94.7% | 90%
11 | O=C(Nc1nc2ccccc2s1)c1ccc(F)cc1 | 114% | 77.8% | 108% | 89.1% | 125% | 98% | 62.9% | 89.8% | 101% | 100%
12 | O=C(O)c1cn(C2CC2)c2cc(N3CCN(C(=O)N(c4ccccc4)c4nc(-c5ccccc5)cs4)CC3)c(F)cc2c1=O | -18.3% (active) | 16.9% | 1.06% (active) | 5.23% (active) | 38.3% | -79.1% (active) | 6.68% (active) | 3.2% (active) | 10.9% | 2.43% (active)
13 | CCOC(=O)c1cc(C(=O)c2cc(OC)c(OC)c(OC)c2)n2ncccc12 | 57.7% | 37.6% | 53.6% | 39.8% | 54% | 51.6% | 38.1% | -5.24% (active) | 11% | 18.5%
14 | O=C(C[C@]1(O)C(=O)Nc2ccccc21)c1cccc(C(F)(F)F)c1 | 91.2% | 99.5% | 80% | 58.1% | 138% | 88.2% | 81.7% | 99.8% | 97% | 96%
15 | O=C1C(Cl)=C(Nc2ccc(S(=O)(=O)N3CCOCC3)cc2)C(=O)c2ccccc21 | 108% | 53.5% | 78.4% | 52.8% | 105% | 59% | 78.5% | 68.8% | 6.98% (active) | 5.92% (active)
16 | CC1CCN(S(=O)(=O)c2ccc(S(=O)(=O)N3CCCC(c4nc5c(nnn5Cc5cccc(Cl)c5)c(=O)[nH]4)C3)cc2)CC1 (stereo not given) | 46.9% | 69.1% | 47.3% | 43.1% | 71.5% | 71.7% | 22.2% | 38% | 15.2% | 19.2%
17 | Nc1[nH]n2cc(-c3ccccc3)nc2c1N=Nc1ccc(S(N)(=O)=O)cc1 | 31.6% | 54.6% | 20.1% | 19.5% | 48.4% | 8.58% (active) | 3.86% (active) | 8.19% (active) | 19.7% | 13.9%
18 | CC(=O)N1N=C(c2ccc(Nc3nc(Nc4ccccc4)nc(Nc4ccccc4)n3)cc2)CC1c1ccccc1 (stereo not given) | 58.6% | 79.7% | 99.6% | 73.5% | 87.7% | 93.5% | 90.2% | 82.4% | 68.2% | 75.1%
19 | O=C(c1ccncc1)N1N=C(c2ccc(Cl)cc2)C[C@H]1c1cn(-c2ccccc2)nc1-c1ccccc1 | 110% | 87.2% | 86.6% | 90.1% | 109% | 70.8% | 65.4% | 102% | 78.9% | 70.8%
20 | c1ccc([P+](c2ccccc2)(c2ccccc2)c2ccc3c4ccc([P+](c5ccccc5)(c5ccccc5)c5ccccc5)c5cccc(c6cccc2c63)c54)cc1 | 18.6% | 12.8% | 10.5% | 39.4% | 52.2% | 41.3% | 40.3% | -11.3% (active) | 26.5% | 23.2%
21 | CCOC(=O)c1c(C(=O)c2cn(C)c3ccc(Br)cc23)c(-c2cn(C)c3ccc(Br)cc23)n(NC(=O)OC(C)(C)C)c1C | 57.8% [100 µM] | 80.5% [100 µM] | 92% [100 µM] | 58.7% [100 µM] | 69.2% [100 µM] | 78.9% [100 µM] | 43.9% [100 µM] | 87.2% [100 µM] | 102% [100 µM] | 99.5% [100 µM]
